Reference: ChEMBL document CHEMBL4513216, “Probing the Open Global Health Chemical Diversity Library for Multistage-Active Starting Points for Next-Generation Antimalarials” (ACS Infect Dis, 2020)
The whole screen tested about 69,000 compounds, of which about 8,600 (12%) showed an effect of 50% or more. The full list was thinned out, with strong results kept by preference.

Each compound was assayed on Plasmodium berghei (assay: Screen against P. berghei liver stage (PbLuc), transformed with Luciferase, at 10uM). Settings: tested at 10 uM.
Assay type: functional, HepG2

Compound	INHIBITION
CC(C)(C)c1ccc(OCC(N)=O)c(CN2C[C@H]3CC(O)C[C@H]3C2)c1 (some centres undefined)	25.8%
CN(C)CCN1CC2(CCCN(c3ncc(Cl)cc3F)C2)CCC1=O (centres undefined)	37.7%
Cc1cc(F)cc(S(=O)(=O)Nc2ccn(CCCC#N)n2)c1	26%
Cc1cnn(CCC(=O)N2CCN(C(=O)C3CC3)[C@@H]3CS(=O)(=O)C[C@@H]32)c1	3%
CN(C(=O)NCC1(CN2CCOCC2)CCCCC1)C1CC1	0.0944%
CC(C(N)=O)N(C)CCCc1cc(-c2ccc(F)cc2)n(C)n1 (centres undefined)	-52.5%
CCc1nc(CN2CCCN(c3ncnc4sccc34)CC2)no1	95.1%
CC(C)(C)NC(=O)COc1ccc(Oc2ccccn2)cc1	23.7%
O=C(Nc1ccc(OC2CCCC2)cc1)C1CCCN1c1nccs1 (centres undefined)	2.625%
COc1ccc2c(c1)NC(C1CCNCC1)NS2(=O)=O (centres undefined)	19.3%
Fc1ccc(-c2nc(CN3CCCC3Cn3cncn3)co2)cc1F (centres undefined)	33.7%
Cc1nc(CN2CCN(c3cncc(Cl)n3)CC2)no1	14.6%
Cc1cccc(C(=O)N2CCc3ncnc(C4CCOC4)c3CC2)n1 (centres undefined)	15.9%
COc1ccc(C(C)=O)cc1CN1CCn2cccc2C1C (centres undefined)	58.5%
Cc1csc([C@@H]2C[C@@H]3CCN(C(=O)c4ccnnc4)C[C@H]3O2)n1	-19%
COc1ccc(NC(=O)Cn2ccc3c(=O)n(C)ccc32)cc1OC	-14.2%
CC(C)c1nc(CN2CCOC(Cn3cncn3)C2)cs1 (centres undefined)	-33.9%
Cc1cccc(CN2CC3(CCN(Cc4ccco4)CC3)OCC2=O)n1	-16.2%
N#Cc1ccc(N2CCC3(CCC(=O)N3Cc3ccncc3)CC2)nc1	43.9%
Cc1ocnc1C(=O)N1CCCN(Cc2cscn2)CC1	35.3%
Cc1cc(NC(=O)N(Cc2ccc(C#N)cc2)C(C)C)no1	6.33%
CN(C)[C@H]1CCCCN(C(=O)c2cccc(-c3cccc(F)c3)c2)C1	60.4%
CN1C[C@@H]2CN(C(=O)C3CCOC3)C[C@@H]2C1=O (some centres undefined)	33%

Compound	INHIBITION
Cc1nc2cc(-c3nccn3C)nn2c(N2CCCC(CO)C2)c1C (centres undefined)	-15.9%
COC(=O)CNC(=O)c1sc(-c2ccc(Cl)s2)nc1C	-58%
Cc1ccc(S(=O)(=O)NC[C@H]2OC[C@@H](NCc3cccnc3)[C@@H]2O)cc1	57%
O=c1ccc2c(n1Cc1cccnc1)CCN(Cc1ccoc1)CC2	-110%
CO[C@@H]1CC[C@H]2[C@H]1OCCN2Cc1ccc(F)cc1	25.3%
Cc1n[nH]c(C)c1CCc1nc(C2CC2)n[nH]1	50.7%
CC1c2ncc(CNC(=O)C3CC3)n2CCN1Cc1cnn(C)c1 (centres undefined)	-8.94%
CC(C)(C)NC(=O)N1CCN(Cc2cccnc2)CC1	-2.93%
Cc1ccccc1CC(C)(C)NC(=O)COc1cccc(C(N)=O)c1	38%
NC1CC(C(F)(F)F)=NC=C1c1ccc(Cl)cc1 (centres undefined)	59%
CCOc1cc(NC(=O)N2CCOC3(CCC3)C2)ccc1C	2.45%
CCN1CCCC1CNC(=O)Cc1c(C)n[nH]c1-c1ccc(F)cc1 (centres undefined)	38.8%
CC(=O)N1CCC(c2nc3ccc(-c4ccnn4C)cn3n2)CC1	38.2%
CC(=O)N1CCCN(C(=O)NCc2ccccn2)CC1	53.3%
CS(=O)(=O)CCCSc1n[nH]c(-c2ccc3c(c2)CCC3)n1	-18.8%
CN1CCN(S(=O)(=O)c2cccc(C#N)c2)c2ccc(F)cc21	62.4%
O=C(C1CCCCN1Cc1nccn1CC(F)(F)F)N1CCCC1 (centres undefined)	58.9%
COc1coc(CN2CCCC(CCc3ccccc3C)C2)cc1=O (centres undefined)	46.4%
O=C(CCc1ccncc1)N1CCCC(n2cccn2)C1 (centres undefined)	24.39%
Cn1cccc1C(=O)NCc1cn2c(n1)CN(c1ncccn1)CC2	-0.453%
CCc1c(O)nc2nc(N3CCOCC3)nn2c1C	11%
CCc1cnc(C)nc1NCc1cnc2c(c1)CCC2	46.4%
COCCCN1C(=O)c2ccc(C(=O)NCCc3c[nH]cn3)cc2C1=O	34.3%

Compound	INHIBITION
Cc1nc(NCc2nccn2C)cc(C2COCCN2)n1 (centres undefined)	23.375%
CC[C@H]1CN(C(=O)c2ccc(-n3cnnc3)nc2)CC[C@@]1(C)O	53.8%
COCCOc1ccccc1CNCc1c(C)nn(C)c1N(C)C	-2.44%
CN(Cc1cccnc1)[C@@H]1CN(C(=O)c2ccoc2)[C@@H]2CCCO[C@H]12	-2.35%
O=C1NC2(CCN(c3ncccn3)CC2)CC1c1cccnc1 (centres undefined)	17.1%
CCC=C(C)C(=O)NCCc1csc(N2CCCC2)n1	41.4%
c1ccc(N2CCC(OCC3CCCCO3)CC2)nc1 (centres undefined)	62.9%
Cc1nnc(Nc2cccc(C3CCCN(Cc4ncc[nH]4)C3)n2)s1 (centres undefined)	62.9%
Cc1nc(CO[C@@H]2CN(Cc3cnn(C)c3)[C@@H]3COC[C@@H]32)cs1	50.1%
CC1(C(=O)NCc2ccsc2)CCOCC1	44.9%
O=C(COCC1CCCCO1)N1CCN(Cc2ccccc2F)C(=O)C1 (centres undefined)	45.6%
CC(C)N1CCC2(CCCN(Cc3ccc(F)cc3)C2=O)C1 (centres undefined)	70.4%
O=S(=O)(C1CC1)N1CCC2(COCc3cnc(NCC4CC4)nc32)C1 (centres undefined)	57.4%
O=C(NC[C@H]1OC[C@@H]2CN(Cc3ccco3)CC[C@@H]21)c1cscn1	-72%
CC1=Nc2c(c(O)nn2C(C)C)C(c2cccnc2)S1 (centres undefined)	-3.19%
Cc1ccc(C(=O)NS(=O)(=O)c2ccccc2Br)c(=O)[nH]1	44.1%
Cc1sc2c(C3CCCNC3)nc(Nc3cccc(F)c3)n2c1C (centres undefined)	36.5%
COc1cccc2ccn(CCC(=O)N3CCCC(C(=O)O)C3)c12 (centres undefined)	-19.7%
Cc1c(C(=O)N2CCNC(=O)C2)sc2nc[nH]c(=O)c12	20.6%
COc1ccc(NCc2nc(=O)n(CCC(C)C)[nH]2)cc1	-27.6%
CC(C)c1ccc(/C=C/CC(=O)NC2CCN(C(N)=O)C2)cc1 (centres undefined)	36.5%
CNC(=O)C1(c2cnccn2)CCCN1C(=O)c1ccccc1C (centres undefined)	30.4%
NCc1cnc(Nc2ccccc2)nc1	23.1%
